Assay outcomes deposited in PubChem by National Center for Advancing Translational Sciences (NCATS).
Lassa entry inh: qHTS for Inhibitors of binding or entry into cells for Lassa Virus. Lassa virus pseudotype entry inhibition, cell reporter. Potency, µM (highest dose often 37.9 µM), without a hit: at the top dose activity change, negative = inhibition, most hits filed as inhibitors. 300,000 compounds, 1.2% hits. AID 540256, 2011; calls by dose curve; tested in HEK293 cells; note: potency is the fitted concentration of half-maximal effect; nearly all actives have a fitted effect of over 50% in size
Marburg entry inh: qHTS for inhibitors of binding or entry into cells for Marburg Virus. Potency, µM (highest dose often 37.8 µM), for inactives: at the top dose activity change, negative = inhibition, usual class: inhibitors. Marburg virus pseudotyped entry inhibition, cell reporter. AID 540276, 2011. 300,000 compounds, 1.8% hits; calls by dose curve; tested in HEK293 cells; note: potency is the fitted concentration of half-maximal effect
HCV inh: qHTS Assay for Inhibitors of Hepatitis C Virus (HCV). 340,000 compounds, 3.4% hits. Potency, µM (doses to about 41.8 µM), for the others: at the top dose activity change, negative = inhibition, most hits filed as inhibitors. AID 651820, 2012. Huh7.5.1 HCVcc-Cre infection, luciferase reporter, 44 h; note: potency is the fitted concentration of half-maximal effect
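Antiviral activity was scored by luciferase reporter output from cells infected with HCVcc-Cre (~0.5 moi) in presence of compound, 44 h infection period, cells seeded 1,000/well 4 h prior.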
Pf growth 48h: Primary qHTS for delayed death inhibitors of the malarial parasite plastid, 48 hour incubation | P. falciparum luciferase growth in erythrocytes, 48 h | Potency, µM (top dose mostly 28.7 µM), for inactives: at the highest dose activity change, negative = inhibition, usual class: inhibitors | 310,000 compounds, 5.9% hits; note: potency is the fitted concentration of half-maximal effect
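Compounds are pin-transferred into medium, infected erythrocytes (2% hematocrit, 0.1% parasitemia final) are added, and plates sit one parasite generation at 37 C in 5% CO2. Detection reagent is then added and luminescence measured.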
HCMV inh: qHTS Assay for inhibitors of the human cytomegalovirus (HCMV); activity change, negative = inhibition, % at 57.5 µM; 410,000 compounds, 4.5% hits; HFF cells, HCMV-luciferase reporter, 72 h; stronger effect = lower value; in the data active = activity change below about -60%; inconclusive = no clear call, values can overlap the other calls; inactive = above about -39%
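Two-dose cell screen: HFF monolayers treated with compounds and infected with luciferase-expressing HCMV at 1 PFU/cell, 72 h at 37C, then lysed for luciferase measurement.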
Pf growth 96h: Primary qHTS for delayed death inhibitors of the malarial parasite plastid, 96 hour incubation. P. falciparum luciferase reporter growth, 96 h. Potency, µM (highest dose often 28.7 µM), without a hit: at the top dose activity change, negative = inhibition, actives largely listed as inhibitors. 320,000 compounds, 6.9% hits. AID 504834, 2011; note: potency is the fitted concentration of half-maximal effect
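Two-generation exposure (96 h) targets delayed-death phenotype. Reporter parasites carrying integrated firefly luciferase, in red cells at 2% hematocrit and 0.05% parasitemia final, kept at 37 C, 5% CO2; luminescence loss indicates inhibition.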
Active calls of the source: *; ? = inconclusive; nt = not tested or not shown; [ ] = another dose, or the depositor's remark. This is a sample that favours compounds with a hit; in the whole collection about 14% have one here. Unless noted, calls come from the whole dose curve; as a rule, active = well fitted inhibition curve with a large enough effect; inconclusive = small, poorly fitted or top-dose-only effect, or another doubt; inactive = no such curve, though single readings can be large or run the other way. % is set by controls: 0 for no effect and ±100 for the full control effect.

SMILES	Lassa entry inh	Marburg entry inh	HCV inh	Pf growth 48h	HCMV inh	Pf growth 96h
CC(=O)Nc1cccc(Oc2nc(NC(C)C)nc3cc(-c4ccccc4)sc23)c1	nt	nt	nt	nt	-10.6	nt
O=C(C(=O)c1cc(Br)ccc1O)c1cc(Br)ccc1O	?	?	?	nt	-97.3*	nt
CC12CCC3C(CC=C4CC(O)CCC43C)C1C/C(=C\c1cccc(F)c1)C2=O (stereo not drawn)	-27.6%	?	6.0%	?	-33.6	11.7µM*
Cc1cccc(N2CCN(S(=O)(=O)c3ccc4c(c3)n(C)c(=O)c(=O)n4C)CC2C)c1 (stereo not drawn)	-7.9%	5.7%	5.2%	36.3%	12.9	nt
COc1cc(C(=O)Nc2cccc(NC(=O)c3ccccc3)c2)cc(OC)c1OC	nt	nt	?	?	14.8	?
CCC(c1nnnn1C1CCCC1)N(Cc1cccs1)Cc1cc2cc(C)ccc2[nH]c1=O (stereo not drawn)	?	?	-6.2%	?	?	6.8%
Cc1cc(C(=O)NC2CC(C)(C)Cc3c2cnn3-c2cccc(F)c2)nn1C (stereo not drawn)	14.9%	-20.2%	0.1%	-7.7%	-3.0	2.3%
C=C(C)c1cccc(C(C)(C)NC(=O)Nc2ccc(Cl)cn2)c1	?	?	?	8.9%	-11.2	?
CCOC(=O)Cc1csc(NC(=O)c2ccc(N3CCOCC3)cc2[N+](=O)[O-])n1	nt	nt	11.2µM*	7.6%	18.2	9.6%
Cc1cccc(N2CCN(C(=O)c3cccc(S(=O)(=O)N4CCCCC4)c3)CC2)c1C	?	?	?	nt	17.2	nt
Cc1ccc(/C=N/NC(=O)c2cccc(NC(=O)c3ccccc3C)c2)o1	-29.0%[46.1 µM]	10.3%[46.1 µM]	-11.4%	-6.7%	8.7	122.5%
COC(=O)Nc1ccc(S(=O)(=O)Nc2ccc(O)cc2)cc1	-28.4%	7.5%	?	?	-66.7*	45.4%
CCNC(=O)C1CCCN(Cc2cc(-c3ccccc3)on2)CC1 (stereo not drawn)	nt	nt	nt	nt	4.8	nt
COc1cccc(-c2cc3nc4c(c(NCC(C)(C)CN(C)C)n3n2)CCCC4)c1	?	?	?	5.4%	-69.1*	0.2%
CC(C)(C)c1ccc2c(S(=O)(=O)O)c(C(C)(C)C)ccc2c1	nt	nt	nt	-4.5%	nt	?
CCOC(=O)c1c(C)[nH]c(C)c1S(=O)(=O)N(C)CC(=O)Nc1ccccc1OC	nt	nt	11.6%	10.4µM*	-11.1	?
CCOC(=O)Cc1csc(NC(=O)CN2CCOCC2)n1	10.0%[46.1 µM]	-15.9%[46.1 µM]	-4.4%	?	-1.9	9.28µM*
Cc1ccc(NC(=O)COC(=O)c2ccc(OCc3c(C)noc3C)cc2)cc1S(=O)(=O)N1CCOCC1	-1.5%	?	11.8%	-20.1%	-22.1	?
CC1CN=C(c2ccc(Cl)cc2)c2c3ccccc3[n+]([O-])n21 (stereo not drawn)	nt	nt	nt	nt	31.1	nt
O=C(O)C(NS(=O)(=O)c1ccc(F)cc1)c1ccccc1 (stereo not drawn)	-2.5%[46.1 µM]	-0.8%[46.1 µM]	-2.1%	-1.8%	26.6	19.5%
COc1ccc(C(=O)N2N=C(c3ccccc3)CC2(O)C(F)(F)F)cc1 (stereo not drawn)	?	12.6µM*	-3.9%	-6.2%	-3.3	?
COC1CCCCC1C1CCN(C(=O)c2cccs2)CC1 (stereo not drawn)	nt	-7.1%	nt	nt	nt	nt
CCC(C)(C)NC(=O)C(c1ccncc1)N(Cc1cccs1)C(=O)Cn1nnc2ccccc21 (stereo not drawn)	-6.2%	17.2%	10.1%	?	18.6	11.7µM*
COc1ccc([C@H]2C[C@H](O)[C@@H](n3cc(-c4ccc(F)cc4)nn3)CN2Cc2cccs2)cc1	?	nt	nt	nt	-67.1*	nt
COc1ccccc1-c1oc2ccccc2c1C#CC1(N)CCCCC1	nt	nt	?	8.28µM*	16.7	3.29µM*
SMILES	Lassa entry inh	Marburg entry inh	HCV inh	Pf growth 48h	HCMV inh	Pf growth 96h
Cc1ccc(CNC(=O)Cn2c(SCC(=O)Nc3ccc(F)cc3)nc3ccccc32)cc1	?	nt	nt	nt	-92.9*	nt
COc1ccc(/C=C/C(=O)O)cc1O	nt	nt	0.8%	9.1%	5.9	2.1%
Cn1cc(C(N)=O)c2ccccc21	nt	nt	15.8%	38.9%	17.5	70.9%
CC(NC(=O)c1cc2ccccc2o1)c1cccs1 (stereo not drawn)	?	?	-13.0%	nt	-29.8	8.28µM*
CC1(C)NC(=O)N(CCCCOc2ccc(Cl)cc2C=O)C1=O	nt	nt	-14.9%	?	-60.0*	41.5%
CS(=O)(=O)N(CC(N)=O)c1cccc(Br)c1	8.8%	0.5%	?	6.9%	11.7	3.7µM*
Cc1cc(C)cc(NC(=O)CCS(=O)(=O)c2ccc3c(c2)oc(=O)n3C)c1	-0.4%[46.1 µM]	nt	nt	nt	-1.4	nt
CN(C)C1(CNC(=O)COc2ccc([N+](=O)[O-])cc2)CCCCC1	4.9%[46.1 µM]	1.7%[46.1 µM]	nt	nt	6.6	nt
O=C(COc1ccccc1)N1CCN(c2ccccc2)CC1	8.9%	?	16.3%	-8.4%	-22.2	35.5%
NC(c1ccccc1)c1csc(NC(=O)NCC2CCCCC2)n1 (stereo not drawn)	nt	nt	nt	nt	-16.5	nt
COCc1nnc(NC(=O)c2ccc(S(=O)(=O)N3CCCC3)cc2)o1	14.7%	26.3%	22.2%	?	-60.8*	?
COc1cc2c3c(c1)C1(C(=O)N3C(C)(C)C=C2C)C(C#N)=C(N)Oc2cc(C)oc(=O)c21 (stereo not drawn)	-19.5%	-4.5%	-15.9%	5.86µM*	17.2	-28.5%
COC(=O)C1=C(C)N(Cc2ccc(C(F)(F)F)cc2)C(=NCc2ccc3c(c2)OCO3)NC1c1cccc(Cl)c1 (stereo not drawn)	nt	nt	nt	nt	-100.0*	nt
Cc1cc(C(C)(C)C)cc(C)c1CCNC(=O)c1ccc[n+]([O-])c1	3.16µM*	0.631µM*	?	-15.5%	?	?
CCOc1ccc(S(=O)(=O)N2CCN(C(=O)c3ccc(C)c(S(=O)(=O)N4CCOCC4)c3)CC2)cc1	?	?	?	nt	-60.9*	nt
